Assay results taken from PubChem BioAssay (Tox21).
Active and inactive are the calls of the source. Calls come from the whole dose curve; as a rule, active = well fitted curve in the direction sought with a large enough effect in the repeat runs; inconclusive = weak or mixed curves; inactive = flat fitted curve, though single readings scatter. Positions of bridges follow the written chain, without caps; N, C: chain ends. Non-standard residues stand in square brackets, D forms with d. Residues, ends and D or L forms follow the SMILES beside them. *: point of attachment. X1 = CC[C@@H](C)[C@@H](N)C1=N[C@H](C(=O)*)CS1; d(aIle) = CC[C@H](C)[C@@H](N)C(=O)O; dOrn = NCCC[C@@H](N)C(=O)O

Experiment: qHTS assay to test for compound auto fluorescence at 535 nm (green) in HEK293 cells (AID 720680)
Settings: green autofluorescence 485/535 nm; series mostly up to 46 µM
From the text: U.S. Tox21 Program National Center for Advancing Translational Sciences [NCATS] NIH Chemical Genomics Center [NCGC] U.S. Environmental Protection Agency [EPA] National Institutes of Environmental Health Sciences [NIEHS] National Toxicology Program [NTP] U.S. Food and Drug Administration [FDA] Tox21 Assay Overview: Compound auto fluorescence often interferes with screening of the compound library against various biological targets and signaling pathways. Some of these compounds may have fluorophoric properties. Such properties may interfere with the assay outputs resulting in false positives and/or negatives. To decrease such complications and ensure the compound activities are relevant in terms of biological response, the Tox21 10K compound library was screened for auto fluorescence. From the fluorophores used as reporter signals in our screening assays, the auto fluorescence equivalencies of compounds against three fluorophores have been evaluated: Triamterene, Fluorescein and Rose Bengal sodium for blue, green and red fluorescence, respectively. The fluorescence intensities were measured using Excitation/Emission wavelengths at 405/460nm, 485/535nm and 540/590nm for blue, green and red labels, respectively. This assay includes the green fluorescence data.
Tox21 Assay Protocol Summary: 2,000 HEK293 cells in 5 uL of culture medium containing 10% dialyzed FBS per well were dispensed into black wall/clear bottom 1536-well plates using a Multidrop Combi Dispenser (Thermo Scientific). The assay plates were incubated for 4-5 hr at 37C to allow cell attachment to the well bottom, followed by the transfer of 23 nL compound or DMSO vehicle by a pintool work station (Kalypsys, San Diego, CA). After the assay plates were incubated overnight at 37C and 5% CO2, fluorescence intensities in the assay plates were measured by an Envision (PerkinElmer, Shelton, CT) plate reader using three labels for measuring blue, green and red fluorescence at […] 460, 535 and 590nm respectively.

Compound | outcome
Nc1ccc(N)c([N+](=O)[O-])c1 | inactive
CC[C@@H](C)[C@H](N)C(=O)O | inactive
CC12CCC(C[N+](C)(CCC[N+](C)(C)C)C1)C2(C)C (stereo not given) | inactive
CC[C@@H](C)[C@@H](N)C1=N[C@H](C(=O)N[C@@H](CC(C)C)C(=O)N[C@@H](CCC(=O)O)C(=O)N[C@@H](C(=O)N[C@@H]2CCCCNC(=O)[C@@H](CC(N)=O)NC(=O)[C@@H](CC(=O)O)NC(=O)[C@@H](Cc3cnc[nH]3)NC(=O)[C@@H](Cc3ccccc3)NC(=O)[C@@H]([C@H](C)CC)NC(=O)[C@@H](CCCN)NC2=O)[C@@H](C)CC)CS1 (X1-LE[d(aIle)][dK][dOrn][dI][dF][dH][dD][dN]; lactam 4-C) | inactive
CCN1CCCC1CNC(=O)c1cc(S(=O)(=O)CC)ccc1OC (stereo not given) | inactive
CC(C)(COP(=O)(O)OP(=O)(O)OC[C@H]1O[C@@H](n2cnc3c(N)ncnc32)[C@H](O)[C@@H]1OP(=O)(O)O)C(O)C(=O)NCCC(=O)NCCS (stereo not given in full) | inactive
CCN(CC)C(=O)[C@]1(c2ccccc2)C[C@@H]1CN | inactive
Nc1nc(NC2CC2)c2ncn([C@@H]3C=C[C@@H](CO)C3)c2n1 | inactive
O=c1[nH]c(=O)n([C@H]2C[C@H](O)[C@@H](CO)O2)cc1/C=C/Br | inactive
CCSCC | inactive
O=C1c2ccccc2-c2n[nH]c3cccc1c23 | inactive
CC(C)(S)C(=O)N[C@@H](CS)C(=O)O | inactive
N#Cc1c(N(CC(=O)O)CC(=O)O)sc(C(=O)O)c1CC(=O)O | inactive
O=C1c2ccccc2C(=O)C1c1ccc(F)cc1 | inactive
CS(=O)(=O)c1ccc([C@@H](CC2CCCC2)C(=O)Nc2cnccn2)cc1Cl | inactive
CCCCCCCCCCCCN1CCCC1=O | inactive
CO[C@H](C(=O)[C@@H](O)[C@@H](C)O)C1Cc2cc3cc(O[C@H]4C[C@@H](O[C@H]5C[C@@H](O)[C@H](O)[C@@H](C)O5)[C@@H](O)[C@@H](C)O4)c(C)c(O)c3c(O)c2C(=O)[C@H]1O[C@H]1C[C@@H](O[C@H]2C[C@@H](O[C@H]3C[C@](C)(O)[C@H](O)[C@@H](C)O3)[C@H](O)[C@@H](C)O2)[C@H](O)[C@@H](C)O1 (stereo not given in full) | inactive
CC(=O)N[C@@H](C=O)[C@H](O)[C@H](O)[C@@H](O)CO | inactive
CC(C)c1ccc2sc3ccccc3c(=O)c2c1 | inactive
CCCOC(=O)c1ccccc1O | inactive

Compound | outcome
N=C(N)n1cccn1 | inactive
CCc1ncnc2cc(OC)c(OC)cc12 | inactive
O=C(O)CCCC/C=C(\c1ccccc1)c1cccnc1 | inactive
CCOC(=O)Cc1ccc(-c2ccccc2)cc1 | inactive
CC(=O)O[C@H]1C[C@@H]2CC[C@@H]3[C@H](CC[C@@]4(C)[C@H]3C[C@H]([N+]3(C)CCCCC3)[C@@H]4OC(C)=O)[C@@]2(C)C[C@@H]1[N+]1(C)CCCCC1 | inactive
O=C1c2c(O)cccc2[C@H]([C@@H]2O[C@H](CO)[C@@H](O)[C@H](O)[C@H]2O)c2cc(CO)cc(O)c21 | inactive
O=C(O)/C=C/C(=O)Nc1ccc(S(=O)(=O)Nc2nccs2)cc1 | inactive
C=CC[N+]1([C@H]2C[C@H]3[C@@H]4CC[C@H]5C[C@H](O)[C@@H](N6CCOCC6)C[C@]5(C)[C@H]4CC[C@]3(C)[C@H]2OC(C)=O)CCCC1 | inactive
Nc1nc(/C(=C/CC(=O)O)C(=O)N[C@@H]2C(=O)N3C(C(=O)O)=CCS[C@H]23)cs1 | inactive
Cc1cc(N)c2ccccc2[n+]1CCCCCCCCCC[n+]1c(C)cc(N)c2ccccc21 | inactive
CNCC(=O)N[C@@H](CCCN=C(N)N)C(=O)N[C@H](C(=O)N[C@@H](Cc1ccc(O)cc1)C(=O)N[C@H](C(=O)N[C@@H](Cc1cnc[nH]1)C(=O)N1CCC[C@H]1C(=O)N[C@@H](C)C(=O)O)C(C)C)C(C)C | inactive
N[C@@H](Cc1ccc(O)c(O)c1)C(=O)O | inactive
NC(=S)NS(=O)(=O)c1ccc(N)cc1 | inactive
Oc1ccc(Cl)cc1C1CCCC1 | inactive
CO[C@H]1C[C@@H]2CC[C@@H](C)[C@@](O)(O2)C(=O)C(=O)N2CCCC[C@H]2C(=O)O[C@H]([C@H](C)C[C@@H]2CC[C@@H](O)[C@H](OC)C2)CC(=O)[C@H](C)C=C(C)[C@@H](O)[C@@H](OC)C(=O)[C@H](C)C[C@H](C)/C=C/C=CC=C1C | inactive
CC1CCCCN1CCCOC(=O)c1ccccc1 (stereo not given) | inactive
CC1(C)C[C@@H]1C(=O)N/C(=C\CCCCSC[C@H](N)C(=O)O)C(=O)O | inactive
CCCCCCCC/C=C\CCCCCCCC(=O)N(CCO)CCO | inactive
C=CC1=C(C(=O)O)N2C(=O)[C@@H](NC(=O)/C(=N\O)c3csc(N)n3)[C@H]2SC1 (stereo in doubt) | inactive
CN1[C@@H](CC(=O)c2ccccc2)CCC[C@H]1C[C@H](O)c1ccccc1 | inactive
